Data as given in PubChem BioAssay AID493168 (National Center for Advancing Translational Sciences (NCATS), 2011).
Records with an inconclusive call do not appear. Activity calls are given as the source filed them. Calls follow the shape of the dose curve; as a rule, active = well fitted inhibition curve with a large enough effect; inconclusive = small, poorly fitted or top-dose-only effect, or effect the other way; inactive = flat fitted curve, though single readings scatter.

Biological target: Ubiquitin carboxyl-terminal hydrolase 2 (Homo sapiens) (UniProt O75604)
Assay: Confirmation Assay for Inhibitors of Ubiquitin-specific Protease USP2a Using CHOP2 as the Reporter; also: nearly all actives have a fitted effect of over 55% in size;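 as to activity change, negative = inhibition: plate controls were DMSO wells for no effect and full inhibition by NEM control for full effect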
Conditions: USP2 core, Ub-CHOP2 coupled reporter fluorescence; series mostly up to 38.3 µM; activity change, negative = inhibition: at the top concentration
Summary of the method: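 Ub-CHOP2 cleavage coupled to reporter activation was read by fluorescence after 60 min at RT, with 25 nM final Ub-CHOP2 and substrate. Enzyme (10 nM final USP2 core) first sat 30 min with compound; data were normalized to NEM and fitted to concentration-response curves.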
Potency is read from the fitted curve at half-maximal effect.

Sequence of Ubiquitin carboxyl-terminal hydrolase 2 (Homo sapiens) (O75604 whole entry, looked up): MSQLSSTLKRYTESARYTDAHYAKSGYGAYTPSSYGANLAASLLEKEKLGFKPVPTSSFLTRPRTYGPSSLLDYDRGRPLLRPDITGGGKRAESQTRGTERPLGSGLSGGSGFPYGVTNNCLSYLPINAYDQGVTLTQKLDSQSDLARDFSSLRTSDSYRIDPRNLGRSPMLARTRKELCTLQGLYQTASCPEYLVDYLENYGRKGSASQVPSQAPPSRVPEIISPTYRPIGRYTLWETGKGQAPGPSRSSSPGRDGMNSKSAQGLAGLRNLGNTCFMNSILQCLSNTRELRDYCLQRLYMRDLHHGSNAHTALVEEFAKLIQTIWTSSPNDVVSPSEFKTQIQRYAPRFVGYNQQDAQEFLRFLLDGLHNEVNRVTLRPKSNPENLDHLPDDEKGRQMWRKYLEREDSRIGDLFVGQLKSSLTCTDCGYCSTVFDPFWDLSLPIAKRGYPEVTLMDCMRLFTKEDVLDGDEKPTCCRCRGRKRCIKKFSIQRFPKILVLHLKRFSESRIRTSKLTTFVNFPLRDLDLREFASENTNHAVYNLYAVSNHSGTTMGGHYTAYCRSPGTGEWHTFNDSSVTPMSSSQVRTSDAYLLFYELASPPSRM

Row | Compound | Potency | activity change, negative = inhibition
1 | O=C(CCN1C(=O)/C(=C\c2ccco2)SC1=S)Nc1ccc(C(=O)O)c(O)c1 | 13.1 µM (active) | –
2 | COc1cccc(N2CCN(C(=O)CN(C)S(=O)(=O)c3ccc4c(c3)CCC(=O)N4)CC2)c1 | – | 0% (inactive)
3 | C=C(CCC(=O)c1ccccc1)C(=O)c1ccccc1 | – | -11.2% (inactive)
4 | O/N=C/c1ccccc1OCc1ccccc1F | – | 3.9% (inactive)
5 | c1ccc(-c2nc3nc4ccccc4nc3n2Cc2ccco2)cc1 | – | 5.83% (inactive)
6 | Cc1ccc(NC(=O)c2onc(C)c2Cl)cc1 | – | -4.53% (inactive)
7 | CN(C)c1cccc(C(=O)NNC(=O)C23CC4CC(CC(C4)C2)C3)c1 | – | -0.517% (inactive)
8 | O=C(COC(=O)/C=C/c1ccc(Cl)cc1)NC1CC1 | – | 0.196% (inactive)
9 | CCc1sc(/C=C(/C#N)C(N)=S)cc1[N+](=O)[O-] | – | -3.59% (inactive)
10 | CCCSCCCNC(=O)CC1Oc2ccccc2NC1=O (stereo not given) | – | -2.19% (inactive)
11 | Cn1c(=O)c2c(nc(CN3CCN(C(=O)c4ccco4)CC3)n2CCCc2ccccc2)n(C)c1=O | – | 1.35% (inactive)
12 | O=C(Oc1ccccc1C(=O)Nc1ccccc1)c1ccccc1Br | – | 1.52% (inactive)
13 | COc1ccc(OCC(=O)Nc2ccccc2OC)cc1 | – | 7.41% (inactive)
14 | COc1ccc(OC)c(Nc2ccc(Nc3cc(OC)ccc3OC)nn2)c1 | – | -0.288% (inactive)
15 | Cc1ccc(/C=N/NC(=O)c2cc(-c3ccc(C)o3)[nH]n2)cc1 | – | -3.8% (inactive)
16 | O=C(COC(=O)c1cccc(S(=O)(=O)N2CCc3ccccc32)c1)NC1CCS(=O)(=O)C1 (stereo not given) | – | 2.24% (inactive)
17 | O=C(NC1CCCC1)C1C2C=CC(C2)C1C(=O)N1CCOCC1 (stereo not given) | – | 4.55% (inactive)
18 | CC1=NN(C(=O)c2csc(C)c2C)C(O)(C(F)(F)F)C1 (stereo not given) | – | 7.72% (inactive)
19 | Cc1ccccc1[C@@H]1C(C#N)=C(N)S[C@H]1C(=O)c1ccccc1 | – | -2.6% (inactive)
20 | COc1ccc(-n2c(=S)[nH]c3cc(C(=O)Nc4cc(OC)c(OC)c(OC)c4)ccc3c2=O)c(OC)c1 | – | -0.814% (inactive)

Row | Compound | Potency | activity change, negative = inhibition
21 | CC1CC(C)CN(C(=O)CSc2nnc(-c3ccc(Cl)cc3)o2)C1 (stereo not given) | – | -4.82% (inactive)
22 | CCN1C(=O)C(NC(C)=O)c2cc(OC)ccc21 (stereo not given) | – | 1.61% (inactive)
23 | C[C@H](CO)N1C[C@H](C)[C@@H](CN(C)S(=O)(=O)c2ccc(Cl)cc2)Oc2ccc(NS(=O)(=O)c3ccccc3)cc2CC1=O | – | -2.54% (inactive)
24 | Nc1c(C(=O)Nc2ccc3c(c2)OCCO3)nnn1CCc1ccccc1 | – | -2.78% (inactive)
25 | CC(C)(C)[C@H]1COC(=O)[C@@H](Cc2ccc(F)cc2)C/C=C\C[C@@H](CC(=O)N[C@@H](CO)Cc2ccccc2)C(=O)N1 | – | 1.41% (inactive)
26 | COCc1c(C(=O)OCC(=O)c2c(N)n(CC(C)C)c(=O)n(C)c2=O)oc2ccccc12 | – | -3.99% (inactive)
27 | O=C(/C=C/c1ccc(Cl)c([N+](=O)[O-])c1)Nc1ccc(N2CCCC2)cc1 | – | -14% (inactive)
28 | COC(=O)c1c(N2C(=O)CCC2=O)sc2c1CCCC2 | – | -2.43% (inactive)
29 | Cc1ccc(C)c(S(=O)(=O)c2c(N)n(/N=C/c3ccco3)c3nc4ccccc4nc23)c1 | – | 0.424% (inactive)
30 | CC(C)(C)OC(=O)C[C@H]1C/C=C\C[C@H](CC(=O)N(CCO)Cc2ccccc2)C(=O)NC[C@H](c2ccccc2)OC1=O | – | 3.72% (inactive)
31 | C=CCn1c(NCc2cc(C)ccc2O)nc2ccccc21 | – | 0.219% (inactive)
32 | CCc1c(O)nc(SCC(=O)Nc2ccccc2OC)[nH]c1=O | – | 3.26% (inactive)
33 | Cn1nc(CC(=O)NCc2ccc(F)cc2)c2ccccc2c1=O | – | 4.3% (inactive)
34 | CCCCCCCCCCOC(=O)Cn1c(COc2ccc(Cl)cc2)[n+](C)c2ccccc21 | 18.5 µM (active) | –
35 | Cc1c(N=C/C=C2\N(C)c3ccccc3C2(C)C)c(=O)n(-c2ccccc2)n1C | – | -1.52% (inactive)
36 | NC(=O)C[C@@H]1N[C@]2(C(=O)Nc3ccccc32)[C@@H]2C(=O)N(c3cc(C(F)(F)F)ccc3Cl)C(=O)[C@H]12 | – | 7.44% (inactive)
37 | O=C1COc2ccc(C(=O)COC(=O)/C=C/c3ccc(Br)o3)cc2N1 | 9.27 µM (active) | –
38 | CSCC[C@H](NC(=O)C1CCN(S(=O)(=O)c2ccc(C)cc2)CC1)C(=O)NCc1ccco1 | – | -3.41% (inactive)
39 | CCCCCCCCCCCCCCCC[N+](C)(C)CCN(Cc1ccc(OC)cc1)c1ncccn1 | 11.7 µM (active) | –
40 | NS(=O)(=O)c1ccc(N=Nc2c(O)c(C(=O)O)cc3ccccc23)cc1 | 13.1 µM (active) | –
